Inconclusive results are not listed. The source made the active and inactive calls. Unless noted, the call rests on the fitted dose curve; in most records, active means well fitted curve in either direction with a large enough effect (not every such curve was filed as active); inconclusive means small, poorly fitted or top-dose-only effect, or another doubt; inactive means flat fitted curve, though single readings scatter.
Tests used:
[1] = AP1 Signaling Pathway (AID 357); details: ME-180 AP-1-bla reporter, EGF-induced, beta-lactamase ratio, 5 h; at 17.2 µM (top of the series) unless noted; further: on the % scale 0 is the no-effect control and ±100 the full control effect
How it was run: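 In this screen, ME-180 cells in Opti-MEM with 0.5% dialyzed FBS received EC50 EGF and compound titrations for 5 h. AP-1 reporter beta-lactamase was detected via CCF4 ratio, giving AC50 for positive and negative modulators.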

[2] = Stat Signaling Pathway (AID 446); details: ME-180 SIE beta-lactamase reporter, IL-6 stimulated, 5 h; at 17.2 µM (top of the series) unless noted;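 further: ME-180 cervical cancer cells given 40 pM IL-6 alongside compound; SIE-controlled beta-lactamase reporter measured as 460/530 nm FRET emission ratio; on the % scale 0 is the no-effect control and ±100 the full control effect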
How it was run: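 Reporter line: ME-180 cervical carcinoma, SIE-beta-lactamase. Treatment: compound with 40 pM IL-6, 5 hrs, 37 C, in low-serum OPTI-MEM with 10 mM HEPES pH 7.3. Detection: 460/530 nm fluorescence.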

[3] = target: Glucocorticoid receptor (Homo sapiens) (UniProt P04150); assay: GR-GFP Redistribution (AID 450;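 active means compounds whose dose series gives a full or clear partial fitted curve of increased nuclear translocation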; further: potency means the concentration at half of the fitted maximal effect)
Sequence of Glucocorticoid receptor (Homo sapiens) (P04150 whole entry, looked up, the tested form may be a part): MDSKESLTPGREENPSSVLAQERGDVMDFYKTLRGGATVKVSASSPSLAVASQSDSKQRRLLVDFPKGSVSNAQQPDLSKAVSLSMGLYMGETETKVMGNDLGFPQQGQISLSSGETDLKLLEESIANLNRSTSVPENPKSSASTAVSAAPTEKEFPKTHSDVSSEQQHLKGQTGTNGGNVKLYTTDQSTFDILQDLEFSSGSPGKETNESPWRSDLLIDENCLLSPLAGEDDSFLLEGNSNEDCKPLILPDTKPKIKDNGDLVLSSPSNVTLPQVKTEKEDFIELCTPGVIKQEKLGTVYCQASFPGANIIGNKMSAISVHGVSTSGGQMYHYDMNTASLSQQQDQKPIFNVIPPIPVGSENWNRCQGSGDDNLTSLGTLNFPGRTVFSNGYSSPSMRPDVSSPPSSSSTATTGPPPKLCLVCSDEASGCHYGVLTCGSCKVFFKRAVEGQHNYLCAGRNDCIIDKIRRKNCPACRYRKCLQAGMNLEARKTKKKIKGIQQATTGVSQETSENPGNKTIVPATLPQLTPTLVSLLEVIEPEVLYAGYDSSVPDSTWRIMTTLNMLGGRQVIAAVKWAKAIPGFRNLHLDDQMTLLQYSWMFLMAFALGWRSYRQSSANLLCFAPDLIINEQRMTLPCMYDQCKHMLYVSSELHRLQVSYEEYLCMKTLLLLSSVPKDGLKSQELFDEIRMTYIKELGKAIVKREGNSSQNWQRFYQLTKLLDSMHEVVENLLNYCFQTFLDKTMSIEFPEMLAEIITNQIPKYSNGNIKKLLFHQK

[4] = target: Glucocorticoid receptor (Homo sapiens) (UniProt P04150); assay: GR-EFC Redistribution (AID 451; calls by dose curve; further: potency means the concentration at half of the fitted maximal effect); details: CHO-K1 GR-EFC translocation, beta-gal luminescence, 2 h
How it was run: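 Translocation of GR-ED fusion to nuclear EA restores b-gal, read by luminescence after 1 h room-temperature detection. Engineered CHO-K1 biosensor cells, 1,000/well, exposed 2 h at 37 C to titrations up to 46 uM final.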

[5] = target: 3',5'-cyclic-AMP phosphodiesterase 4B (Homo sapiens) (UniProt Q07343); assay: qHTS Assay for Inhibitors of PDE-IV (AID 607; active means well fitted activation curve with a large enough effect in the main read-out, with a control signal flat, not every such curve was filed as active; further: % of control where 0% means no effect)
Sequence of 3',5'-cyclic-AMP phosphodiesterase 4B (Homo sapiens) (Q07343 whole entry, looked up): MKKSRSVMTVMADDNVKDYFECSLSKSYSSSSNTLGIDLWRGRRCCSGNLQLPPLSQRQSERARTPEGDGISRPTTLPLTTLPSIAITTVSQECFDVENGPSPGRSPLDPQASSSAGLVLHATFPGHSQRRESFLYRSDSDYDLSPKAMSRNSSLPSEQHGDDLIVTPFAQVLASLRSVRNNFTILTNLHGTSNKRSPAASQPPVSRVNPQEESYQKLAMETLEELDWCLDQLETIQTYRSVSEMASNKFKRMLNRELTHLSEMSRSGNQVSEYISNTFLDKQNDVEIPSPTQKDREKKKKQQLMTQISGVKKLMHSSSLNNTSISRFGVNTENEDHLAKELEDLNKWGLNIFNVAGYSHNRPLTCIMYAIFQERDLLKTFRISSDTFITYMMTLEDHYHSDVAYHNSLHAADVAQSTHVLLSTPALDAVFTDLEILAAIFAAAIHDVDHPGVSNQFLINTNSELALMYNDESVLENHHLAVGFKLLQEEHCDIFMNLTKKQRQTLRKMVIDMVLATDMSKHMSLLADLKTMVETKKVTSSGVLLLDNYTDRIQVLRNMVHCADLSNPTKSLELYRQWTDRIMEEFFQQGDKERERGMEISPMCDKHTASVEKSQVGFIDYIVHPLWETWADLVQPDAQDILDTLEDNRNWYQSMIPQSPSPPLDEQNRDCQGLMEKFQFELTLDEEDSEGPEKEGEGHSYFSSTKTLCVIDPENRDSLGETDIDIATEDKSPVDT
How it was run: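 Cell-based read-out of cAMP via a modified cyclic nucleotide-gated channel and membrane potential dye (535/590 nm) in HEK293 cells expressing PDE4 endogenously. Compounds tested up to 22.9 uM final; 100 uM RO 20-1724 reference.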

[6] = target: Guanine nucleotide-binding protein G(i) subunit alpha-1 (Homo sapiens) (UniProt P63096); assay: qHTS Assay for Inhibitors of RGS12 GoLoco Motif Activity (Green Fluorophore) (AID 879; active means well fitted curve in the direction sought with a large enough effect; an effect the other way counts as inactive or inconclusive;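 further: 0% = labeled peptide with Gαi1 and full inhibition = labeled peptide alone without protein; negative values mean loss of peptide binding seen as reduced polarization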)
Sequence of Guanine nucleotide-binding protein G(i) subunit alpha-1 (Homo sapiens) (P63096 whole entry, looked up): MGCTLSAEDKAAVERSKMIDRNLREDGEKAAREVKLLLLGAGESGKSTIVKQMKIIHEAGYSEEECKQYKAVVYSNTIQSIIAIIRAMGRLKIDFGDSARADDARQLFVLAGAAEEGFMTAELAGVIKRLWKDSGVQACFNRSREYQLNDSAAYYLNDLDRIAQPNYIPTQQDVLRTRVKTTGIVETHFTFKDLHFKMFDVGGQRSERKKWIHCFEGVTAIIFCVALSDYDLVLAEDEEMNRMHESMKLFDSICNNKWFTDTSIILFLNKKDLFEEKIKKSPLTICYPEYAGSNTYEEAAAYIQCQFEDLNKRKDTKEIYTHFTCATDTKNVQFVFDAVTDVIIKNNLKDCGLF
How it was run: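 Fluorescence polarization assay: 50 nM Gαi1 with 10 nM FITC-labeled RGS12 GoLoco peptide in 10 mM Tris pH 7.5, 150 mM NaCl, 0.1 mM GDP, 0.05% NP40, 10 min at room temperature with compound.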

[7] = qHTS Assay for Identification of Small Molecule Agonists for Thrombopoietin (TPO) Signaling Pathway (AID 917; active means well fitted curve in the direction sought with a large enough effect; an effect the other way counts as inactive or inconclusive; further: on the % scale 0 is the no-effect control and ±100 the full control effect)
How it was run: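 Reporter: GpIIb promoter–luciferase in murine Ba/F3 expressing human TPO receptor. Pre-starved of IL-3 overnight; compounds with 26 pM TPO, 24 hrs, 37 C/5% CO2; luminescence read.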

[8] = target: Muscarinic acetylcholine receptor M1 (Rattus norvegicus) (UniProt P08482); assay: qHTS Assay for Antagonists of Acetylcholine Muscarinic M1 Receptor: Kinetic Measurement of Intracellular Calcium Response (AID 943; active means well fitted curve in the direction sought with a large enough effect; an effect the other way counts as inactive or inconclusive;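 further: Fluo-4 calcium signal as peak divided by basal fluorescence over 4 min; nearly all actives have a fitted effect of over 75% in size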)
Sequence of Muscarinic acetylcholine receptor M1 (Rattus norvegicus) (P08482 whole entry, looked up): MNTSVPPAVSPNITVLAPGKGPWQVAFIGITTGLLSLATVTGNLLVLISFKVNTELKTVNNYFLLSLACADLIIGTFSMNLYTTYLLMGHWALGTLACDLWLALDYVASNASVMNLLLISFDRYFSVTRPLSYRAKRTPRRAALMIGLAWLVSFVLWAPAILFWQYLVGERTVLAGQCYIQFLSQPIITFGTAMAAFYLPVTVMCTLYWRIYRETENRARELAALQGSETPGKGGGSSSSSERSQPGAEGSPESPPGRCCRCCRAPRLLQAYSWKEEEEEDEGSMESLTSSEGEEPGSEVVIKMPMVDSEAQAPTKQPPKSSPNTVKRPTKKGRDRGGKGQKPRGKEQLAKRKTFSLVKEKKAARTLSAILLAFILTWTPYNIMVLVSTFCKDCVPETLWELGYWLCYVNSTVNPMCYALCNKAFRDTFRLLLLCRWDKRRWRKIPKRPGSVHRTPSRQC
How it was run: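 Rat M1-CHO cells, 2000/well, overnight → Fluo-4 no-wash dye with probenecid, 1 h 37C → compound 10 min, room temp → basal read 6 s → carbachol EC80 (100 nM) → 4 min kinetic read; peak/basal.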

[9] = target: Muscarinic acetylcholine receptor M1 (Rattus norvegicus) (UniProt P08482); assay: qHTS Assay for Antagonists of Acetylcholine Muscarinic M1 Receptor: Measurement of IP-One Response (AID 944; active means well fitted curve in the direction sought with a large enough effect; an effect the other way counts as inactive or inconclusive; further: nearly all actives have a fitted effect of over 75% in size)
How it was run: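 M1-CHO (rat), 2000 cells/well, overnight recovery; cpd 10 min; carbachol EC80 (200 nM), 30 min, HEPES buffer + 50 mM LiCl pH 7.4; IP-One HTRF, Ex 337, Em 620/665 nm.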

[10] = target: Pyruvate kinase (Leishmania mexicana) (UniProt Q27686); assay: qHTS Validation Assay for Inhibitors of Leishmania Mexicana Pyruvate Kinase (AID 945; active means well fitted curve in the direction sought with a large enough effect; an effect the other way counts as inactive or inconclusive;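 further: 0% = DMSO only neutral control wells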)
Sequence of Pyruvate kinase (Leishmania mexicana) (Q27686 2-499 E452W): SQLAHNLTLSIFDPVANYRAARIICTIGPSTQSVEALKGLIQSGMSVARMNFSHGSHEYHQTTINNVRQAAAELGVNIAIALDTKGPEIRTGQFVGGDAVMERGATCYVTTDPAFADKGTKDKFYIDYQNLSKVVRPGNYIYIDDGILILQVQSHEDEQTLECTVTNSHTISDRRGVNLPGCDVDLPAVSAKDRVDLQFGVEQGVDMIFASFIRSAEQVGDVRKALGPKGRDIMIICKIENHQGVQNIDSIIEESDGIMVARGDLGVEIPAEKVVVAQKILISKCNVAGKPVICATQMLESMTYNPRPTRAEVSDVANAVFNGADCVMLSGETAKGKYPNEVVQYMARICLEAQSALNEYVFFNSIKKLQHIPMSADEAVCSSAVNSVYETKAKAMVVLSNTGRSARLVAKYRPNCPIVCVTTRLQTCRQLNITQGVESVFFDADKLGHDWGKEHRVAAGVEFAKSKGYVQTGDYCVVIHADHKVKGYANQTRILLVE
How it was run: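 Luminescent ATP detection (PKLight) after a 1 h room-temperature reaction of 0.2 nM LmPYK E451W mutant with 0.5 mM PEP and 0.1 mM ADP at pH 7.2. Activity is normalized to DMSO-only control wells.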

[11] = target: Pyruvate kinase PKM (Homo sapiens) (UniProt P14618); assay: qHTS Assay for Activators of Human Muscle Pyruvate Kinase (AID 954; active means well fitted curve in the direction sought with a large enough effect, not every such curve was filed as active;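 further: 0% = uninhibited enzyme and -100% = no enzyme or full thiadiazolimine inhibition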)
Sequence of Pyruvate kinase PKM (Homo sapiens) (P14618 whole entry, looked up): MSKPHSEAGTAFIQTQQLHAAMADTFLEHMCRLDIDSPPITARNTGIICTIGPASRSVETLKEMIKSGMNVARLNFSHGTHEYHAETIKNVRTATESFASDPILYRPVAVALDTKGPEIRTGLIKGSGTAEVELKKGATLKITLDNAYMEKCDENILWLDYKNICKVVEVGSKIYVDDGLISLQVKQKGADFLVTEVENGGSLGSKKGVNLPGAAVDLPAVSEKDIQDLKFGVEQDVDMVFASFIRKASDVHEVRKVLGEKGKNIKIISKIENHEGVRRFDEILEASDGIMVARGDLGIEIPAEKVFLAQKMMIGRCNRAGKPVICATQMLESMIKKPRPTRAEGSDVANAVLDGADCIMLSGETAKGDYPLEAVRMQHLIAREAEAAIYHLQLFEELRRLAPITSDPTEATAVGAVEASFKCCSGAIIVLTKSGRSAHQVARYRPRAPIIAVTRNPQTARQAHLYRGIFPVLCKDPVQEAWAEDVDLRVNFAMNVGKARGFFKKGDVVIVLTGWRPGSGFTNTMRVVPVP
How it was run: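 Human PKM2 activity is measured as ATP generation, detected by luciferase-coupled luminescence. The enzyme (0.1 nM) acts on 0.5 mM PEP and 0.1 mM ADP for 1 h at ambient temperature; data are normalized to uninhibited and full-inhibition wells.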

[12] = target: Alpha-galactosidase A (Homo sapiens) (UniProt P06280); assay: Counterscreen for Glucocerebrosidase Inhibitors: qHTS Assay for Human alpha-Galactosidase at pH 4.5 (AID 992; active means well fitted curve in the direction sought with a large enough effect; an effect the other way counts as inactive or inconclusive; further: 0% is about no effect)
Sequence of Alpha-galactosidase A (Homo sapiens) (P06280 whole entry, looked up): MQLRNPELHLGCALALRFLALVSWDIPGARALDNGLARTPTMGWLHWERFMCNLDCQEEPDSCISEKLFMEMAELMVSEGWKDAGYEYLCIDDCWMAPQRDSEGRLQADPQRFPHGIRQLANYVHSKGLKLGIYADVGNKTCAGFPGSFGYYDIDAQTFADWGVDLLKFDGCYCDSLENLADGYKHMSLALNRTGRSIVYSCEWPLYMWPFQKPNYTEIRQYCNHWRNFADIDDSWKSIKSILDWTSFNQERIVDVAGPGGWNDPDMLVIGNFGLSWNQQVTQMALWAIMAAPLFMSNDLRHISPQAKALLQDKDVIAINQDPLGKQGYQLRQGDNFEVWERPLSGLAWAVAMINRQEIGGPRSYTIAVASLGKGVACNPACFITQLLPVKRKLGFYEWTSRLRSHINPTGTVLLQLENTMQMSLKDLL
How it was run: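 Quantitative HTS: compounds tested from 0.7 nM up to 77 uM against 2 nM enzyme with 80 uM 4-MU alpha-D-galactopyranoside. The 20 min room-temperature reaction is stopped with 1M NaOH/1M glycine, pH 10.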

[13] = target: alpha-glucosidase (Oryza sativa, rice) (UniProt Q653V4); assay: Counterscreen for Glucocerebrosidase Inhibitors: qHTS Assay for Rice alpha-Glucosidase at pH 5.0 (AID 997; active means well fitted curve in the direction sought with a large enough effect; an effect the other way counts as inactive or inconclusive;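 further: 0% = full activity with enzyme and -100% = basal without enzyme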)
How it was run: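 Rice alpha-glucosidase (4 nM final) with 400 uM 4-methylumbelliferyl-alpha-D-glucopyranoside in citrate buffer pH 5.0, 20 min at room temperature, stopped at pH 10; fluorescence 365/440 nm, compounds 0.7 nM–77 uM, AC50 from Hill fits.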

[14] = target: Mitogen-activated protein kinase 10 (Mus musculus) (UniProt Q61831); assay: JNK3 AlphaScreen Assay (AID 530);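 further: kinase came from lysate of stimulated human HepG2 cells; signal reports phosphorylation of biotinylated GST-cJun 1-79 at Ser73 with 10 µM ATP; on the % scale 0 is the no-effect control and ±100 the full control effect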
How it was run: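 Compound titrations were preincubated 15 minutes at room temperature with substrate, antibody and pre-activated JNK3-containing HepG2 lysate. Reactions were started with 10 uM ATP and stopped with EDTA-containing bead buffer for AlphaScreen detection.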

[15] = qHTS Assay for Identification of Small Molecule Agonists for Hypoxia Response Element Signaling Pathway (AID 914; active means well fitted activation curve with a large enough effect in the signal ratio, with a control signal flat, not every such curve was filed as active; the % refers to the signal ratio; further: potency means the concentration at half of the fitted maximal effect; on activation: % of control where 0% means no effect); details: ME-180 (cervical carcinoma) HRE-bla reporter, beta-lactamase ratio, CoCl2, 17 h; activation: hits give high values
How it was run: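 HRE-bla ME-180 cells, overnight plating in Opti-MEM with 0.5% dialyzed FBS; cpd titration + EC50 CoCl2, 17 h, 37 degrees Celsius; CCF4 2.5 h RT; 460/530 nm ratio; AC50.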

[16] = qHTS for Inhibitors of the vitamin D receptor (VDR): Hit Validation using a Texas Red Assay (AID 602201; active means well fitted curve in the direction sought with a large enough effect; an effect the other way counts as inactive or inconclusive; further: potency means the concentration at half of the fitted maximal effect); details: VDR coregulator binding, Texas Red fluorescence polarization; agonist-bound VDR ligand-binding domain
How it was run: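 After a 2-hour room-temperature incubation, polarization of Texas-Red emission was read (Ex 595 nm/Em 615 nm). Final mix contained 7 nM Texas Red, 1.5 uM VDR-LBD and LG19078.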

NC[C@@H]1O[C@@H](O[C@H]2[C@@H](O)[C@H](O[C@@H]3[C@H](O)[C@H](N)C[C@H](N)[C@H]3O[C@@H]3O[C@@H](CO)[C@H](O)[C@H](O)[C@@H]3N)O[C@H]2CO)[C@H](N)[C@H](O)[C@@H]1O
inactive: activity change, negative = inhibition [1] 7.75% [at 38 µM] | activity, negative = inhibition [2] -13.5% [at 38 µM] | Potency [3] > 46 µM | Potency [4] > 46 µM | Potency [5] | outcome [6] | Potency [7] | Potency [8] | Potency [9] | Potency [10] | outcome [11] | outcome [12] | outcome [13]

CCOC(=O)C1=C(C)NC(C)=C(C(=O)OC)[C@H]1c1cccc(Cl)c1Cl
inactive: activity change, negative = inhibition [1] -9.86% [at 38 µM] | activity, negative = inhibition [2] -0.0099% [at 38 µM] | Potency [3] > 46 µM | Potency [4] > 46 µM | Potency [14] | outcome [6] | Potency [10] | outcome [11] | outcome [12] | outcome [13]

C=CCOc1nc2c(c(=O)n(C)c(=O)n2C)n1Cc1c(Cl)cccc1Cl
inactive: activity change, negative = inhibition [1] 0.413% | activity, negative = inhibition [2] 3.61% | Potency [3] > 20.6 µM

COc1ccc(OC)c2c(N)c(C#N)c(C(F)(F)C(F)(F)F)nc12
inactive: activity change, negative = inhibition [1] 5.08% | activity, negative = inhibition [2] 14% | Potency [3] > 20.6 µM
active: Potency [15] 10 µM

COc1ccc(-n2c(=O)c(CCc3ccccc3)nc3cnc(N4CCNCC4)nc32)cc1
active: Potency [15] 3.16 µM
inactive: activity change, negative = inhibition [1] 4.61% [at 7.69 µM] | activity, negative = inhibition [2] 0.474% [at 7.69 µM] | Potency [3] > 9.22 µM | Potency [4] > 46 µM | Potency [14] | Potency [5]

CC12CN3CC(C)(CN(C1)C3c1ccc(Br)cc1O)C2 (centres undefined)
inactive: activity change, negative = inhibition [1] -9.61% | activity, negative = inhibition [2] -0.00253% | Potency [3] > 20.6 µM | activation [15] -25.5%

O=C(CCN1CCc2ccccc2CC1)c1ccc2c(c1)OCCO2
active: Potency [16] 10 µM
inactive: activity change, negative = inhibition [1] -22% | activity, negative = inhibition [2] 12.8% | Potency [3] > 20.6 µM

CC(C)OCCCn1c(=N)c(C(N)=S)cc2c(=O)n3ccccc3nc21
inactive: activity change, negative = inhibition [1] -4.52% | activity, negative = inhibition [2] -1.51% | Potency [3] > 20.6 µM | activation [15] 13.6%

N=c1c(C(=O)NCc2ccccc2)cc2c(=O)n3ccccc3nc2n1Cc1ccco1
active: Potency [15] 6.31 µM
inactive: activity change, negative = inhibition [1] -5.29% | activity, negative = inhibition [2] 19.8% | Potency [3] > 20.6 µM

COCCNC(=O)c1c(N)n(/N=C/c2cccs2)c2nc3ccccc3nc12
active: Potency [15] 10 µM
inactive: activity change, negative = inhibition [1] -0.395% | activity, negative = inhibition [2] 19.9% | Potency [3] > 20.6 µM

COc1cccc(/C(O)=C2/C(=O)C(=O)N(CCCN(C)C)C2c2cccc(Cl)c2)c1 (centres undefined)
inactive: activity change, negative = inhibition [1] 5.09% | activity, negative = inhibition [2] 5.04% | Potency [3] > 20.6 µM | activation [15] 9.88%

O=C(c1ccc(=O)oc1)N1CCOCC1
inactive: activity change, negative = inhibition [1] 17.3% | activity, negative = inhibition [2] -0.795% | Potency [3] > 20.6 µM | activation [15] 5.28%

Cc1ccc2[nH]c3c(N4CCCCCC4)ncnc3c2c1
inactive: activity change, negative = inhibition [1] -20.6% | Potency [3] > 20.6 µM

CCOC(=O)C1=C(C)NC(SCC(=O)Nc2nc(C)cs2)=C(C#N)C1c1cccs1 (centres undefined)
inactive: activity change, negative = inhibition [1] -22.9% | activity, negative = inhibition [2] -27.7% | Potency [3] > 20.6 µM
active: Potency [15] 10 µM

O=c1/c(=C\c2cccn2-c2ccccc2)sc2nc3ccccc3n12
inactive: activity change, negative = inhibition [1] 2.64% | activity, negative = inhibition [2] 14.8% | Potency [3] > 20.6 µM
active: Potency [15] 12.6 µM

Cc1ccnc(N2CCN(c3cc(C)c(C#N)c4nc5ccccc5n34)CC2)c1
inactive: activity change, negative = inhibition [1] 22.1% | Potency [3] > 20.6 µM

Cc1ccccc1-c1nn2c(-c3ccccc3)nnc2s1
inactive: activity change, negative = inhibition [1] -18% | Potency [3] > 20.6 µM

From PubChem BioAssay (NCATS)
